Screening results from PubChem BioAssay.
UCHL1 inh: human UCHL1 deubiquitinase inhibition. purified UCHL1, Ub-rhodamine cleavage fluorescence. inhibition, % at 20 µM. 0.2% of 47,000 active
OTUD3 block: human OTUD3 deubiquitinase inhibition; Q5T2D3; purified OTUD3, Ub-rhodamine fluorescence, 2 h; 0.7% of 47,000 active; inhibition, % at 25 µM
Target sequence (Q5T2D3 whole entry, looked up): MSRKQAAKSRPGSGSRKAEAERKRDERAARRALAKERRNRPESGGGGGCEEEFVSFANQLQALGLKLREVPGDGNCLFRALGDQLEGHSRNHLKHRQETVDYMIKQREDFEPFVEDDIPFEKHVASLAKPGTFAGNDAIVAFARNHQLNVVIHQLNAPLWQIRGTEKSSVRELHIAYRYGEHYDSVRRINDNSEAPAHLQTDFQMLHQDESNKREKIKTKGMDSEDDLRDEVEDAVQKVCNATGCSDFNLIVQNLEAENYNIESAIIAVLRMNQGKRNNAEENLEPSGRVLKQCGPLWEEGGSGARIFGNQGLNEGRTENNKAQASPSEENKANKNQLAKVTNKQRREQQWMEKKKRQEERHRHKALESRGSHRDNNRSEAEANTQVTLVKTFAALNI
USP7 block: human USP7 deubiquitinase inhibition | Q93009 | purified USP7, Ub-rhodamine cleavage fluorescence | inhibition, % at 20 µM | 0.3% of 47,000 active
* marks the source's active call; other numbers are inactive results. Hits are enriched below; roughly 0.83% of the tested compounds scored in any of these assays. Rule as the data show it: active = inhibition above about 30%; inactive = the rest.

SMILES	UCHL1 inh	OTUD3 block	USP7 block
COc1ccc(-n2c(=O)c3ccc(C(=O)NCCc4ccccc4)cc3n(CC(=O)NCc3ccco3)c2=O)cc1	6	25	-15
CCOc1ccc2c(c1)c(=O)c(C(=O)c1ccc(C)cc1)cn2CC(=O)Nc1ccc(OC)cc1	-2	-7	1
COc1ccc(OC)c(-n2c(SCC(=O)N3CCc4ccccc43)nnc2-c2cccc(S(=O)(=O)N(C)C)c2)c1	10	32*	8
O=c1[nH]c(C2CCN(S(=O)(=O)c3ccc(S(=O)(=O)N4CCOCC4)cc3)CC2)nc2c1nnn2Cc1ccc(F)cc1	31*	8	30*
O=S(=O)(c1cccc(F)c1)N1CCN(c2nnnn2-c2ccccc2)CC1	-2	41*	2
COCCCNC(=O)c1ccc(Cn2c(=O)c3ccccc3n(CC(=O)NCc3ccco3)c2=O)cc1	-11	-17	-2
COc1cccc2c1OCC(NS(=O)(=O)c1cc(C)ccc1C)C2 (configuration not stated)	1	82*	-1
COC(=O)c1ccc(CSc2nc3ccncc3n2CC(=O)N2CCCC2)cc1	-1	-3	-2
Cc1ccc2c(c1)c(=O)c(C(=O)c1ccccc1)cn2CC(=O)Nc1ccccc1	9	-3	30
CC(=O)c1ccc(NC(=O)Cc2sc(C)nc2-c2ccc(C)cc2)cc1	8	-1	2
Cc1cccc(-n2nnc(-c3nc(-c4ccc(Cl)cc4)no3)c2N)c1	-3	-11	4
CCc1ccc(NC(=O)Cn2c(=O)n(Cc3ccccc3)c(=O)c3nn(CC)cc32)cc1	5	18	32*
O=C(NCc1ccc2c(c1)OCO2)c1nn(C23CC4CC(CC(C4)C2)C3)cc1[N+](=O)[O-]	6	33*	12
C(=C\c1nc(-c2cccc(-c3ccn[nH]3)c2)no1)/c1ccco1	12	5	31*
O=C(Cn1c(=O)c2ccccc2n(CC(=O)Nc2cc(Cl)cc(Cl)c2)c1=O)NCc1ccco1	0	12	2
Cc1ccc(-n2nnc(C(=O)Nc3ccc(C)c(C)c3)c2C)cc1	2	10	8
COc1ccc(NC(=O)Cn2c(=O)n(CC(=O)NCc3ccc(C)cc3)c(=O)c3sccc32)cc1OC	11	32*	9
O=C(Cn1c(=O)c2sccc2n(Cc2ccc([N+](=O)[O-])cc2)c1=O)NCCc1ccccc1	5	24	7
Cc1ccc(NC(=O)C2CCN(C(=O)c3cc(-c4ccncc4)n[nH]3)CC2)cc1Cl	4	39*	3
CC[C@H](C)[C@H](NC(=O)[C@H]([C@@H](C)CC)N(C)C(C)=O)C(=O)N[C@H](C(=O)N[C@@H](CC(C)C)C(=O)C1(C)CO1)[C@@H](C)O (some centres not stated)	25	31*	-145
COc1ccc(N(C)S(=O)(=O)c2cccc(C(=O)OC(C)C(=O)Nc3cccc(C(C)=O)c3)c2)cc1 (configuration not stated)	4	4	10
Cn1c2ccccc2c(=O)c2c(=O)n(-c3ccccc3)c(-c3ccc(Cl)cc3)nc21	1	16	5
O=C(Nc1nc2c(s1)COCC2)c1cc(-c2ccco2)[nH]n1	-15	64*	-38
O=C(Nc1nccs1)C1c2ccccc2C(=O)N(Cc2ccccc2)C12CCCC2 (configuration not stated)	69*	10	23
CCCn1c(=O)c(-c2ccc(C(=O)NCc3ccc(OC)cc3)cc2)nc2cccnc21	5	23	31*
SMILES	UCHL1 inh	OTUD3 block	USP7 block
COc1ccc(CSc2nc3ccncc3n2CC(=O)Nc2ccc(C)cc2C)cc1	4	34*	14
CCOC(=O)N1CCN(S(=O)(=O)c2ccc(C(=O)Nc3ccc(S(N)(=O)=O)cc3)cc2)CC1	0	-7	-1
Cc1c(Cl)ccc2c(=O)c3c([nH]c12)CCN(CC(=O)NCc1ccc2c(c1)OCO2)C3	-165	29	-163
Cc1cc(NC(=O)Cn2c(=O)n(CCCCCC(=O)NCc3ccc4c(c3)OCO4)c(=O)c3sccc32)n[nH]1	0	0	5
O=C(CSc1ccc2nnc(-c3cccc(F)c3)n2n1)c1ccccc1	3	-11	12
O=C(CCc1cccnc1)N1CCCC2(CCCN2Cc2ccc(Cl)cc2)C1 (configuration not stated)	-1	5	-13
CC1CCN(c2nnc(-c3nc(C4CC4)no3)c3ccccc23)CC1	5	31*	-3
CCc1ccccc1N(CC(=O)NCc1ccncc1)S(C)(=O)=O	3	5	4
CNC(=O)Cc1ccc(NC(=O)/C=C/c2cn(-c3ccccc3)nc2-c2ccc(F)cc2)cc1	1	0	7
COc1ccc(C2CC(=O)N(CC(=O)Nc3ccc(NC(C)=O)cc3)c3ccccc3S2)cc1OC (configuration not stated)	1	-6	0
CCc1nc2c(C#N)c(-c3ccc(Cl)cc3)ccn2n1	7	32*	-45
O=S(=O)(c1ccc(F)cc1)N1CCN(c2nnnn2-c2ccccc2)CC1	-1	0	4
Cc1cc(NC(=O)Cn2c(=O)n(Cc3ccco3)c(=O)c3ccc(C(=O)NCCc4ccccc4)cc32)n[nH]1	18	77*	3
CC(C)=CCc1c(O)cc2c(c1C)OC(=O)c1c(C)c(Cl)c(O)c(CO)c1O2	5	21	15
COCCNC(=O)Cn1c(=O)n(Cc2ccc(C(=O)NCc3ccc(C)cc3)cc2)c(=O)c2ccccc21	6	47*	-14
CC(=O)NS(=O)(=O)c1ccc(NC(=O)/C=C/c2cn(-c3ccccc3)nc2-c2ccccc2)cc1	12	9	41*
Cc1ccc(CNc2nc(-c3cccnc3)nn2S(C)(=O)=O)cc1	3	4	-2
c1ccc(CCNc2nn3c(-c4cccnc4)cnc3s2)nc1	4	12	9
O=C(CCCCn1c(=O)c2ccccc2n(Cc2ccccc2F)c1=O)NCCc1ccccc1	1	1	2
COc1ccccc1-n1c(SCC(=O)N2CCc3ccccc32)nnc1-c1ccncc1	3	4	-5
Cc1sc2ncn3c(=O)n(CC(=O)Nc4ccc(F)c(Cl)c4)nc3c2c1C	-1	6	2
Cc1ccc(NC(=O)c2cc(-c3ccncc3)n[nH]2)cc1Cl	1	-3	16
CCN(CC)S(=O)(=O)c1cccc(NC(=O)c2ccc(OC(F)(F)F)cc2)c1	8	7	13
CCN1CCN(c2nc(NCc3ccco3)c3ccccc3n2)CC1	-1	-12	-11
O=C(c1cccs1)[C@@H]1[C@@H](C(=O)c2ccc3c(c2)OCO3)[C@]2(C(=O)Nc3ccccc32)[C@H]2C=Cc3ccccc3N12	1	-43	-1
SMILES	UCHL1 inh	OTUD3 block	USP7 block
COc1cc(/C=C/C(=O)O)ccc1O	0	-1	2
COc1ccc(Cl)cc1NC(=O)c1cc(-c2ccccn2)n[nH]1	13	0	58*
Clc1ccc2oc(-c3cccs3)nc2c1	-1	-2	-32
COc1cc(Cl)c(C)cc1NC(=O)Cn1c(=O)n(CC(=O)NCc2ccco2)c(=O)c2ccccc21	8	40*	-22
O=C(/C=C/c1ccco1)Nc1nc2c(s1)COCC2	-17	-41	-32
CCOC(=O)c1c2ccc(OCC(=O)NCc3ccco3)cc2n2ccccc12	-37	-24	-71
CCOc1ccc(NC(=O)Cn2c(=O)n(CC(=O)NCc3ccc(C)cc3)c(=O)c3sccc32)cc1	5	20	14
COc1c2c(cc3cc(O)c4c(=O)cc(C)oc4c13)CCC2=O	7	28	-38
C=C[C@]1(C)C=C2C(=O)[C@]3(O)OC(=O)[C@@]4(CCCC(C)(C)[C@H]34)[C@@]2(O)CC1	15	11	-13
